From PubChem
Only some compounds are listed: those with a hit (about 5.7% of all), similar ones and a draw of the others.
DAX1 inh-1: inhibitors of human orphan nuclear receptor DAX1 (NR0B1) | P51843 | HEK293 Gal4-DAX1 luciferase reporter, luminescence | inhibition, % at 6.75 µM | hit rate 0.99% among 340,000 | AID 504766;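 active = inhibition above the mean over all tested compounds plus 3 SD, cut at about 4.2% in these data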;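 also: 0% = DAX1-transfected cells with DMSO and 100% = empty-vector control cells with DMSO; inhibition shows as a rise in luminescence from relieved DAX1 repression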
Target sequence (P51843 207-470 limits assumed): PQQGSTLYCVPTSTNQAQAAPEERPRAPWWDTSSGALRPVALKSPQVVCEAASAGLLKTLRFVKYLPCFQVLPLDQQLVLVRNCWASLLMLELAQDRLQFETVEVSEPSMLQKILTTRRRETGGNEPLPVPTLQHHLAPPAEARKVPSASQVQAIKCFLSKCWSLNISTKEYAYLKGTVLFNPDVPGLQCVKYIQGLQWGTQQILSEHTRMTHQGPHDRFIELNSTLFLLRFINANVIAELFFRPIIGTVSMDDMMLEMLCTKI
ssDAF-12 act: S. stercoralis DAF-12 activation, primary screen | HEK293 ssDAF-12/GRIP1 lit1-tk-luc reporter, luminescence; % of 3 µM dafachronic acid response | activation, % at 6.8 µM | hit rate 1% among 370,000;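 active = activation above the mean over all tested compounds plus 3 SD, cut at about 0.9% in these data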;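 also: 0% = DMSO-only wells and 100% = 3 µM delta7-dafachronic acid wells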
hgDAF-12 ag: hgDAF-12 agonism, primary luciferase screen | HEK293 GAL4-hgDAF12 UAS-luciferase reporter, agonist luminescence; normalized to butyrate control | AID 687014 | activation, % at 6.8 µM | hit rate 1.8% among 370,000;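 active = activation above a cutoff set at the mean of all screened compounds plus 3 SD, cut at about 10% in these data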;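 also: 0% = DMSO wells and 100% = sodium butyrate wells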
hcDAF12 agonist: activates DAF-12 receptor from parasite H. contortus | activation, % at 6.8 µM | hit rate 1.4% among 370,000 | HEK293 hcDAF-12 lit1-tk-luc reporter, luminescence; 0% DMSO, 100% Δ7-dafachronic acid;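 active = activation above the mean of all tested compounds plus 3 SD, cut at about 5.5% in these data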;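 also: 100% = response to 3 µM Δ7-dafachronic acid high control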
AHR act: activates the human aryl hydrocarbon receptor; AHR-responsive luciferase reporter cells, luminescence; activation, % at 5 µM; P35869; hit rate 2.5% among 320,000; in the data active = activation above about 47%;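 also: 0% = vehicle wells and 100% = reference agonist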
DAX1 inh-2: blocks DAX1 repression of SF-1 activated StAR promoter; HEK293T StAR-luciferase reporter, SF-1/DAX-1 repression relief; inhibition, % at 6.8 µM; hit rate 1.1% among 370,000;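 active = inhibition above the mean over all tested compounds plus 3 SD, cut at about 3.6% in these data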;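 also: 0% = DAX-1 cells with DMSO and 100% = cells lacking DAX-1 with DMSO; higher inhibition means more luminescence from relief of DAX-1 repression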
An asterisk follows results filed as active; . = no result given.

SMILES	DAX1 inh-1	ssDAF-12 act	hgDAF-12 ag	hcDAF12 agonist	AHR act	DAX1 inh-2
Cn1nc(C(=O)Nc2cc(Cl)ccc2N2CCCC2)c2ccccc2c1=O	1	-1	1	0	64*	0
Cc1nn(-c2ccccc2)c(N)c1-c1ccccc1	-1	1.0*	9	5	3	1
C=CCn1c(N)cc(=O)nc1SCC(=O)Nc1ccc(C(=O)OCC)cc1	5.8*	0	2	-1	1	0
O=C(CNC(=O)[C@@H]1Cc2ccccc2CN1)NCc1ccco1	-1	-1	0	0	-1	0
COc1cccc(/C=N/n2nnnc2N)c1OCc1ccccc1Cl	-1	-2	-2	-1	4	-1
CCOC(=O)c1ccc(-n2ccnc2)c(NC(=O)c2ccc(Cl)cc2)c1	-1	-1	1	-2	53*	0
O=C(NCCCn1ccnc1)c1noc2c1CCCC2	1	-1	2	0	48*	0
C[C@H](c1ccccc1)N1C[C@@H](COCc2ccccc2)Oc2cc(N3CC[C@@H](O)C3)ccc2S1(=O)=O	.	-1	4	-1	.	3.9*
NC(=O)CSc1nnc(-c2ccco2)n1-c1ccc(F)cc1	1	-1	-2	1	.	1
NC(=O)CCCn1c(C(=O)c2ccc(Cl)cc2)c2ccc([N+](=O)[O-])cc2[n+]1[O-]	-2	-2	-4	1	34	-1
O=S(=O)(c1ccccc1Cl)N1CCC(Cc2ccccc2)CC1	4	-1	-1	-3	3	-1
CCCN(CC(=O)Nc1ccc(NC(C)=O)cc1)CC(=O)Nc1ccc(F)c(F)c1F	4.6*	-1	-1	-3	2	-1
COc1cccc(C(=O)NNC(=O)c2ccccc2)c1	2	1.4*	6	5	.	0
CC(OC(=O)c1n[nH]c2ccccc12)C(=O)Nc1ccccc1[N+](=O)[O-] (configuration not stated)	-1	1.0*	4	3	25	0
CCN(CC)C(=O)c1ccc(/C=C/c2c[nH]c3ccccc23)[n+](C)c1	0	1.6*	2	2	12	1
COc1ccc(CCNC(=O)c2cc(-c3ccncc3)nc3c(Cl)cccc23)cc1OC	2	-2	1	1	10	0
CCOC(=O)[C@]12CCCC=C1N(CCc1ccc(OC)c(OC)c1)C(=O)[C@H](CC(=O)NCCCCc1ccccc1)C2	.	-1	-3	0	.	0
O=C(Nc1nc2ccccc2s1)c1ccc2sc([C@H]3C[C@H](O)[C@@H](CO)O3)nc2c1	.	-1	11*	0	.	0
COc1ccc(Cc2c(-c3ccc(C)cc3)nc3c(C)cc(Br)cn23)c(C)c1	.	1.1*	3	3	.	0
NNC(=O)c1ccc(COc2ccc3c(c2)CCC3)o1	1	-1	11*	-1	59*	0
Cc1ccc(CCNC(=O)c2cc(-c3ccncc3)nc3ccc(S(=O)(=O)N4CCOCC4)cc23)cc1	0	-1	1	0	1	0
COc1ccc(S(=O)(=O)NCc2cccnc2)cc1C	0	-1	-1	-2	3	0
CCCCOC(=O)CCN1C(=O)/C(=C/c2ccccc2)SC1=S	.	-1	-1	2	.	.
CCOc1ncccc1C(=O)NNC(=O)c1cccc(S(=O)(=O)N2CCOCC2)c1	0	-1	1	-2	7	-1
CCCCn1c(N)c(N(CC)C(=O)C2=COCCO2)c(=O)[nH]c1=O	1	0	2	0	-1	3.9*
SMILES	DAX1 inh-1	ssDAF-12 act	hgDAF-12 ag	hcDAF12 agonist	AHR act	DAX1 inh-2
Cc1ccc2nc(C3CCCCC3)[nH]c2c1	4.7*	0	12*	2	46	2
CCOC(=O)c1ccccc1NC(=O)C1CCCO1 (configuration not stated)	2	-1	-1	1	12	0
Cc1ccc(-c2nnc(SCC(=O)NCCN3C(=O)CSC3=O)n2C)cc1	0	-1	1	0	0	2
O=C(NC(=S)NNC(=O)c1cccs1)c1ccccc1	1	0	4	4	52*	1
Cc1cc(=O)oc2cc(OC(C)C(=O)NCC3CCC(C(=O)O)CC3)ccc12 (configuration not stated)	3	-1	-3	0	-1	0
O=C(NCc1ccc2c(c1)OCO2)c1ccc2c(=O)n(C3CCCC3)c(=O)[nH]c2c1	4.9*	-1	2	0	8	0
N#Cc1ccc(NCC(=O)Nc2ccc(S(=O)(=O)N3CCCCC3)cc2)cc1	0	-1	2	0	0	-1
Cc1cccc(N=C2NC(=O)S/C2=C\c2ccco2)c1	-1	0	1	-1	68*	-1
NNC(=O)c1n[nH]c2c1CC(C1CCCCC1)CC2 (configuration not stated)	0	-1	3	-2	2	-1
CC(C)Oc1cccc(C(=O)N2CCCC2)c1	-1	1.1*	0	1	2	0
Cc1cc(=O)c2c(C)nn(-c3ccccc3)c2[nH]1	0	-1	2	1	0	0
C=CCOc1ccc(/C=C/C(=O)OCC(=O)N2CCN(C(C)=O)CC2)cc1	1	-1	1	-1	1	-1
C=CCOc1ccc(C(=O)NC2CCCCC2)cc1	1	-1	10*	4	23	1
CCc1ccc2nc(NC(=O)CN3C(=O)NC4(CCCC4)C3=O)sc2c1	0	1	11*	2	15	1
COc1cc(F)ccc1-c1csc(C(NC(C)=O)c2cccc(F)c2)n1 (configuration not stated)	.	-1	2	0	.	4.2*
CCOC(=O)c1[nH]c(=O)[nH]c1CSc1nc(C)cc(C)n1	0	-1	1	-1	48*	-1
O=C(CSc1nnc(C2COc3ccccc3O2)o1)Nc1nccs1 (configuration not stated)	4.4*	.	.	.	2	.
CC(C)(C)Cc1nnc(NC(=O)c2ccc3c(c2)OCO3)s1	-1	-1	5	-1	49*	1
CC(C)c1ccc(OCC(=O)NCc2n[nH]c(=O)c3ccccc23)cc1	-1	0	0	-1	8	0
O=C(Cc1sc(Nc2ccccc2)nc1-c1ccccc1)NCc1ccccn1	4	0	11*	6.0*	10	3
COc1ccc(Cc2c(O)nc(SCC(=O)NC(C)(C)C)[nH]c2=O)cc1	0	-2	-3	-1	0	0
Cn1cc(/C=C(\NC(=O)c2ccccc2)C(=O)NCCCN2CCOCC2)c2ccccc21	0	1.3*	0	2	14	-1
C=CCN(CC=C)C(=O)CN1C(=O)NC(Cc2c[nH]c3ccccc23)C1=O (configuration not stated)	1	-1	0	-1	2	0
O=Cc1ccc(OCc2ccc3c(c2)OCO3)cc1	2	0	11*	3	2	1
CC(=O)OCCCN(C)CC/C=C1/c2ccccc2CSc2ccccc21	0	1.0*	0	-1	2	0
N#C/C(=C/c1ccc(-c2ccccc2)o1)c1nc(-c2cccs2)cs1	1	0	3	5	54*	1
